The record followed here is PubChem BioAssay (NCI).

Test systems include NCI-H23 lung; NCI-H226 lung; NCI-H322M lung; HOP-62 NSCLC; NCI-H460 lung; NCI-H522 lung; A549/ATCC NSCLC; 786-0 renal; COLO 205 colon; DU-145 prostate; K-562 leukemia; MALME-3M melanoma; MDA-MB-231 breast; RXF 393 renal; SF-268 CNS; SF-295 CNS; SF-539 CNS; UACC-257 melanoma; M14 melanoma.
Assay in all cases: NCI-60 one-dose screen, 48 h (100 = growth as untreated, 0 = no growth, -100 = all killed)
Holding throughout (details): 10 µM unless noted

The panel holds about 83,000 compounds, 20% with a hit somewhere; the sample as a whole holds those more often.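 Step 1: grow cells in 96-well plates. Step 2: add test compound at a single concentration. Step 3: incubate 48 h. Step 4: record percent growth.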 Unmarked numbers belong to inactive results. Active and inactive are the calls of the source. How the source made its calls: active means growth percent below 10; inactive means the rest.

As to `COc1ccc(-c2nc3c(c(-c4ccc(Cl)cc4)nn3-c3ccccc3)c(-c3ccc(O)cc3)c2C#N)cc1`, the growth is 52.8% in the assay with NCI-H23 lung; 70.6% in the assay on NCI-H226 lung; 75.5% in the assay on NCI-H322M lung; 57.5% with HOP-62 NSCLC; 14.1% with NCI-H460 lung; 58.3% with NCI-H522 lung. The growth was 41.2% in the assay on A549/ATCC NSCLC; 9.2% (active) in the assay on 786-0 renal; 57.8% in the assay on COLO 205 colon; 51.6% with DU-145 prostate; 10.8% in the assay on K-562 leukemia; 62.6% with MALME-3M melanoma. The growth in the assay on MDA-MB-231 breast is 65.6%; in the assay on RXF 393 renal it was -12.7% (active); with SF-268 CNS, 46.1%; in the assay on SF-295 CNS, -6.26% (active); with SF-539 CNS, 27.6%; with UACC-257 melanoma it was 65.4%. The growth in the assay on M14 melanoma was 45.9%.
`O=C(/C=C/c1ccc(F)cc1)N1CCN(C(=O)/C=C/c2ccc(C(F)(F)F)cc2)CC1`: the growth with NCI-H23 lung was 106%; in the assay with NCI-H226 lung, 108%; in the assay on NCI-H322M lung, 106%; in the assay with HOP-62 NSCLC it was 109%; in the assay with NCI-H460 lung, 116%; with NCI-H522 lung, 92%. Also, the growth is 96.9% with A549/ATCC NSCLC; 107% with 786-0 renal; 126% with COLO 205 colon; 109% with DU-145 prostate; 104% in the assay on K-562 leukemia; 98.6% in the assay with MALME-3M melanoma. Further, the growth in the assay on MDA-MB-231 breast was 96.8%; with RXF 393 renal, 120%; in the assay with SF-268 CNS, 114%; with SF-295 CNS, 119%; in the assay with SF-539 CNS, 123%; with UACC-257 melanoma, 97.3%. The growth in the assay on M14 melanoma was 97.4%.
Consider `COc1cc2ncnc(Nc3ccc(S(=O)(=O)Nc4cc(C)on4)cc3)c2cc1OCCCN1CCN(c2ccc([N+](=O)[O-])cc2)CC1`, for which the growth with NCI-H23 lung is 103%; in the assay with NCI-H226 lung it was 107%; in the assay on NCI-H322M lung, 103%; in the assay on HOP-62 NSCLC, 106%; in the assay with NCI-H460 lung, 110%; in the assay on NCI-H522 lung, 94.7%. Moreover, the growth in the assay with A549/ATCC NSCLC is 106%; in the assay with 786-0 renal it was 109%; in the assay with COLO 205 colon it was 105%; with DU-145 prostate, 112%; with K-562 leukemia, 120%; in the assay on MALME-3M melanoma, 104%. Besides, the growth is 97.9% with MDA-MB-231 breast; 115% in the assay with RXF 393 renal; 102% in the assay with SF-268 CNS; 109% with SF-295 CNS; 102% in the assay with SF-539 CNS; 107% in the assay on UACC-257 melanoma. For the same compound, in the assay with M14 melanoma, the growth is 98.4%.
As to `CC(=O)Nc1c(Br)cc2c(c1Br)Cc1cc(Br)ccc1-2`, the growth with NCI-H23 lung was 72.8%; with NCI-H226 lung, 85%; in the assay on NCI-H322M lung, 88.2%; with HOP-62 NSCLC, 29.1%; in the assay on NCI-H460 lung it was 38.8%; in the assay on NCI-H522 lung, 76%. For the same compound, the growth is 20.8% with A549/ATCC NSCLC; 87% in the assay with 786-0 renal; 35% with COLO 205 colon; 91.9% in the assay with DU-145 prostate; 80.5% in the assay on K-562 leukemia; 99.2% with MALME-3M melanoma. For the same compound, the growth in the assay with MDA-MB-231 breast is 51.1%; in the assay with RXF 393 renal it was 92%; in the assay on SF-268 CNS, 69.9%; in the assay on SF-295 CNS it was -18.8% (active); with SF-539 CNS, 86.5%; in the assay with UACC-257 melanoma it was 89.1%. Moreover, the growth in the assay with M14 melanoma was 62.4%.
Take `CN1C(=O)N(C)C2C1NN=c1s/c(=C\c3ccc(Br)cc3)c(=O)n12` (stereo unspecified): the growth is 41.9% in the assay with NCI-H23 lung; 59.8% in the assay on NCI-H226 lung; 49.7% in the assay on NCI-H322M lung; 32.4% in the assay on HOP-62 NSCLC; 13.4% with NCI-H460 lung; -14.6% (active) in the assay with NCI-H522 lung. The growth in the assay on A549/ATCC NSCLC is 38.8%; with 786-0 renal, 30.2%; with COLO 205 colon, 0.786% (active); in the assay with DU-145 prostate, 17.2%; in the assay with K-562 leukemia it was 10.7%; in the assay on MALME-3M melanoma, 67.7%. Moreover, the growth with MDA-MB-231 breast was 66.1%; with RXF 393 renal it was 9.08% (active); in the assay on SF-268 CNS, 39.4%; with SF-295 CNS it was 23.1%; with SF-539 CNS, 7.53% (active); in the assay on UACC-257 melanoma, 46%. For the same compound, in the assay with M14 melanoma, the growth was 32.8%.
For `Cc1ccccc1NC(=O)c1sc2nc3c(cc2c1N)C(=O)CCC3`, the growth is 50.6% with NCI-H23 lung; 65.8% in the assay on NCI-H226 lung; 71.4% with NCI-H322M lung; 38.2% in the assay on HOP-62 NSCLC; 15.3% with NCI-H460 lung; 12.5% in the assay on NCI-H522 lung. Besides, the growth with A549/ATCC NSCLC was 37.6%; in the assay with 786-0 renal, 51.6%; in the assay on COLO 205 colon it was 6.12% (active); with DU-145 prostate it was 18.3%; with K-562 leukemia, 22.1%; with MALME-3M melanoma, 66.5%. Besides, the growth in the assay with MDA-MB-231 breast was 61.6%; with RXF 393 renal, -10.4% (active); in the assay on SF-268 CNS, 65.4%; in the assay on SF-295 CNS it was 57.2%; with SF-539 CNS, 27.6%; with UACC-257 melanoma, 61%. Moreover, the growth with M14 melanoma is 41.5%.
Consider `C=C1C(=O)O[C@H]2[C@H]1CC/C(COC(=O)NCc1[nH]nc3ccccc13)=C\CC[C@@]1(C)O[C@@H]21`, for which the growth was 69.4% with NCI-H23 lung; 65.4% in the assay with NCI-H226 lung; 87.6% in the assay with NCI-H322M lung; 48.6% in the assay with HOP-62 NSCLC; 28.6% in the assay with NCI-H460 lung; -68.6% (active) in the assay on NCI-H522 lung. For the same compound, the growth in the assay on A549/ATCC NSCLC was 45.6%; in the assay with 786-0 renal, -25.4% (active); in the assay with COLO 205 colon, -76.7% (active); in the assay with DU-145 prostate it was 12.2%; with K-562 leukemia it was 2.29% (active); with MALME-3M melanoma, -43% (active). Moreover, the growth in the assay on MDA-MB-231 breast is 49.1%; in the assay on RXF 393 renal it was -18.3% (active); in the assay on SF-268 CNS, 55.2%; in the assay on SF-295 CNS, 72.6%; in the assay on SF-539 CNS, 4.74% (active); in the assay with UACC-257 melanoma, 38%. The growth in the assay with M14 melanoma is 13.8%.
In the case of `CCCCCCCC/C=C/CCCCCCCC1=NC(C)(C)CN1c1ccccc1`, the growth in the assay on NCI-H23 lung is 89.1%; in the assay on NCI-H226 lung it was 99%; in the assay with NCI-H322M lung it was 116%; with HOP-62 NSCLC, 100%; in the assay with NCI-H460 lung it was 103%; with NCI-H522 lung, 65.1%. Further, the growth with A549/ATCC NSCLC is 91.6%; in the assay with 786-0 renal, 81.8%; with COLO 205 colon, 97.8%; in the assay on DU-145 prostate it was 97.2%; with K-562 leukemia it was 65.9%; in the assay on MALME-3M melanoma, 115%. Further, the growth with MDA-MB-231 breast is 103%; with RXF 393 renal, 85%; in the assay with SF-268 CNS, 91.9%; in the assay with SF-295 CNS, -5.3% (active); with SF-539 CNS it was 96.9%; in the assay with UACC-257 melanoma, 90.2%. Further, the growth with M14 melanoma was 99.7%.
For the compound `COc1cc(NCC(O)CN(CC(C)C)CC(C)C)c2ncccc2c1` (stereo unspecified), the growth was 82% with NCI-H23 lung; 74.9% with NCI-H226 lung; 95.6% in the assay with NCI-H322M lung; 84.8% in the assay with HOP-62 NSCLC; 95.4% in the assay on NCI-H460 lung; 55.9% in the assay with NCI-H522 lung. The growth with A549/ATCC NSCLC is 91.6%; in the assay on 786-0 renal, 85%; with COLO 205 colon, 81%; in the assay on DU-145 prostate, 113%; in the assay with K-562 leukemia, 59.6%; in the assay with MALME-3M melanoma it was 89.6%. Also, the growth in the assay with MDA-MB-231 breast is 85.5%; in the assay on RXF 393 renal it was 51.5%; with SF-268 CNS, 98.5%; in the assay on SF-295 CNS it was 91.9%; in the assay on SF-539 CNS, 102%; with UACC-257 melanoma, 77.2%. In the assay on M14 melanoma, the growth is 87.7%.
